FEN1 inh-1 = qHTS Assay for the Inhibitors of Human Flap endonuclease 1 (FEN1); P39748; Recombinant FEN1 flap cleavage, fluorescence, 15 min; Potency, µM (titrated, usually from 114 µM), inactives show at the highest dose activity change, negative = inhibition, most hits filed as inhibitors; 0.35% of 390,000 active; AID 588795, 2011; further: on the % scale 0 is the no-effect control and ±100 the full control effect; nearly all actives have a fitted effect of over 65% in size
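Nuclease activity of 10 nM FEN1 was measured after 15 min of room-temperature exposure to titrated compounds, by adding 50 nM flap substrate and reading plates at 0 and 15 min.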
L3MBTL1 block = qHTS Assay for the Inhibitors of L3MBTL1 | Lethal(3)malignant brain tumor-like protein 1 (Homo sapiens), Q9Y468 | Potency, µM (doses to about 57.1 µM), inactives show top-dose activity, negative = inhibition, most hits filed as inhibitors | AID 485360, 2010 | 0.66% of 230,000 active | AlphaScreen L3MBTL1–H3K9me1 peptide binding; further: on the % scale 0 is the no-effect control and ±100 the full control effect; nearly all actives have a fitted effect of over 60% in size
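Displacement of a biotinylated histone H3(1-15) peptide monomethylated at Lys9 (75 nM) from L3MBTL1 (50 nM) was measured by AlphaScreen after a 30 min room-temperature compound incubation; cefsulodin titration served as intraplate control.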
WRN helicase inh-1 = qHTS for Inhibitors of WRN Helicase | WRN helicase unwinding, fluorescent forked duplex, kinetic | Potency, µM (highest dose often 114 µM), for inactives: at the top dose activity change, negative = inhibition, actives largely listed as inhibitors | 0.46% of 360,000 active; further: on the % scale 0 is the no-effect control and ±100 the full control effect; nearly all actives have a fitted effect of over 55% in size
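Kinetic red-fluorescence monitoring (525/598 nm) tracks WRN helicase activity after 100 nM fluorophore-quencher forked duplex and 2 mM ATP are added to 20 nM enzyme pretreated 15 min at room temperature with compound.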
RECQ1 inh = qHTS Assay for Inhibitors of RecQ-Like Dna Helicase 1 (RECQ1); AID 2549, 2010; ATP-dependent DNA helicase Q1 (Homo sapiens), P46063; 0.54% of 240,000 active; RECQ1 DNA unwinding, red fluorescence kinetic read; Potency, µM (series often up to 57.3 µM), for inactives: at the highest dose activity, negative = inhibition, usual class: inhibitors;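 further: plate controls were vehicle for no effect and no enzyme for full effect; nearly all actives have a fitted effect of over 30% in size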
Target sequence (P46063 whole entry, looked up): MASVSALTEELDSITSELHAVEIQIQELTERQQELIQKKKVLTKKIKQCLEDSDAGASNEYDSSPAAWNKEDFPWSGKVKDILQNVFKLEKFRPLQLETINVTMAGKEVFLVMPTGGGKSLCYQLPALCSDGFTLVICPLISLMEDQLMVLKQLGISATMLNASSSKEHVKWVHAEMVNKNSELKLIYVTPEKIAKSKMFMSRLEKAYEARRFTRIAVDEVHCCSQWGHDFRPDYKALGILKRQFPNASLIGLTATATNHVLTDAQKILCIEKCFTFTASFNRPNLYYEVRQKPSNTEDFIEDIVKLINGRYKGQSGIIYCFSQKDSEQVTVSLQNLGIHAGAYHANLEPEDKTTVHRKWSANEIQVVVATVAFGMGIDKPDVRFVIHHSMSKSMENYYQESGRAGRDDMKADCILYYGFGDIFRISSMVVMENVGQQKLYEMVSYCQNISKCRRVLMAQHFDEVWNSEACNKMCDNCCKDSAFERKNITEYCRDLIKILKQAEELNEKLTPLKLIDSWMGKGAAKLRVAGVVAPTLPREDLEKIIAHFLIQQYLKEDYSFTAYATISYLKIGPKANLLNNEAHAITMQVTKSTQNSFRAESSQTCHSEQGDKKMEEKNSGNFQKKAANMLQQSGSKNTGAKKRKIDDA
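50 nM RECQ1T1 preincubated 15 min with compound in Tris pH 8.0 buffer with MgCl2, DTT, Tween-20 and 2.5 ug/ml poly(dI-dC); started with 200 nM TAMRA/BHQ-2 forked duplex and 2 mM ATP. Unwinding read as fluorescence (525/598 nm), two reads 2 h apart.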
BLM helicase inh-1 = qHTS Assay for Inhibitors of Bloom's syndrome helicase (BLM); RecQ-like DNA helicase BLM (Homo sapiens), P54132; recombinant BLM DNA unwinding, fluorescence dequenching; Potency, µM (top dose mostly 56.1 µM), without a hit: at the top dose activity change, negative = inhibition, actives largely listed as inhibitors; 0.2% of 350,000 active; AID 2528, 2010;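 further: plate controls were vehicle for no effect and no enzyme for full effect; nearly all actives have a fitted effect of over 35% in size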
APEX1 inh = qHTS Assay for Inhibitors of the Human Apurinic/apyrimidinic Endonuclease 1 (APE1). recombinant APE1, TAMRA/BHQ-2 abasic DNA cleavage fluorescence. DNA repair nuclease/redox regulator APEX1 (Homo sapiens), P27695. Potency, µM (highest dose often 65.8 µM), for inactives: at the top dose activity change, negative = inhibition, most hits filed as inhibitors. 0.35% of 350,000 active. AID 2517, 2012;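 further: plate controls were vehicle for no effect and reference inhibitor for full effect; nearly all actives have a fitted effect of over 55% in size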
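Activity was derived from the fluorescence gain between first and third kinetic reads (60 s intervals, ex 525/em 598 nm) after 50 nM THF-abasic TAMRA/BHQ-2 duplex was added to 0.75 nM APE1 preincubated 15 min with compound.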
FEN1 inh-2 = qHTS Assay for the Inhibitors of FEN1: Confirmatory Assay for Cherry-picked Compounds; AID 720498, 2013; 79% of 880 active; shares compounds with FEN1 inh-1; FEN1 flap cleavage, TAMRA/BHQ2 fluorogenic DNA substrate; Potency, µM, most hits filed as inhibitors; further: nearly all actives have a fitted effect of over 60% in size
WRN helicase inh-2 = qHTS for Inhibitors of WRN Helicase: Confirmatory Assay for Cherry-picked Compounds. shares compounds with WRN helicase inh-1. 63% of 610 active. WRN helicase DNA unwinding, fluorescence kinetic. Potency, µM (doses to about 57.1 µM), for inactives: top-dose activity, negative = inhibition, hits mostly inhibitors; further: nearly all actives have a fitted effect of over 65% in size
TO DNA binding = qHTS for Inhibitors of WRN Helicase: Thiazole Orange DNA Binding Counterscreen; shares compounds with WRN helicase inh-1; thiazole orange DNA binding displacement, fluorescence; Potency, µM (series often up to 57.1 µM), without a hit: top-dose activity change, negative = inhibition, hits mostly inhibitors; 10% of 610 active;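 further: drop in dye fluorescence marks compound binding to DNA; on the % scale 0 is the no-effect control and ±100 the full control effect; nearly all actives have a fitted effect of over 60% in size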
BLM helicase inh-2 = qHTS for Inhibitors of WRN Helicase: BLM Helicase Counterscreen for WRN Inhibitors; 60% of 610 active; Potency, µM (highest dose often 57.1 µM), for inactives: top-dose activity change, negative = inhibition, usual class: inhibitors; Recombinant BLM helicase DNA unwinding, red fluorescence; shares compounds with WRN helicase inh-1; AID 720503, 2013; further: nearly all actives have a fitted effect of over 60% in size
* marks the source's active call; other numbers are inactive results; [ ] = remark or other dose. In the library only some 1% were active in any assay of this set; here they are far more common. The call rests on the fitted dose curve; in most records, active means well fitted curve in the direction sought with a large enough effect; inconclusive means small, poorly fitted or top-dose-only effect, or another doubt; inactive means no such curve, though single readings can be large; an effect the other way counts as inactive or inconclusive. Potency means the concentration at half of the fitted maximal effect.

For NC(N)=Nc1nc(-c2ccccc2)c2cc(F)ccc2n1 the results were FEN1 inh-1 79.4µM*, L3MBTL1 block 1.3%, WRN helicase inh-1 15.1%[11.6 µM], RECQ1 inh 25.1%, BLM helicase inh-1 106.3%, APEX1 inh 2.9% and FEN1 inh-2 53.6*.
For O=C(O)C(O)Cc1c[nH]c2ccccc12 (stereo not given) the results were FEN1 inh-1 -9.6%, L3MBTL1 block 3.2%, WRN helicase inh-1 0.1%, RECQ1 inh 0.6%, BLM helicase inh-1 -2.0% and APEX1 inh 1.6%.
Screening COc1ccc(/C=N/NC(=O)C(=O)/C=C2\NC3(CCCC3)Cc3ccccc32)cc1 returned FEN1 inh-1 -9.5%, L3MBTL1 block -5.1%, WRN helicase inh-1 -5.8%, RECQ1 inh -2.7%, BLM helicase inh-1 -0.7% and APEX1 inh -0.6%.
Screening CC(=O)Nc1sc(N)nc1-c1ccccc1 returned FEN1 inh-1 -3.7%, WRN helicase inh-1 3.0%, RECQ1 inh -8.1%, BLM helicase inh-1 2.7% and APEX1 inh inconclusive.
Screening O=C(NC(c1ccco1)c1cc(Cl)c2cccnc2c1O)c1ccsc1 (stereo not given) returned FEN1 inh-2 inconclusive.
For Cc1c(NC(=O)C(C)OC(=O)c2ccc([N+](=O)[O-])s2)c(=O)n(-c2ccccc2)n1C (stereo not given) the results were FEN1 inh-1 -2.1%, L3MBTL1 block -20.0%, WRN helicase inh-1 -0.2%[11.6 µM], RECQ1 inh -7.6%, BLM helicase inh-1 -8.1%, APEX1 inh inconclusive and FEN1 inh-2 6.01*.
`N#C/C(=C\c1ccc(-c2cc(Cl)ccc2Cl)o1)C(=O)Nc1ccccc1C(=O)O` gave FEN1 inh-1 inconclusive, BLM helicase inh-1 11.2µM*, WRN helicase inh-2 17.1µM*, TO DNA binding 10.8µM* and BLM helicase inh-2 3.04µM*.
`CCn1c2ccccc2c2cnc(N=CN(C)C)c(C#N)c21` gave FEN1 inh-1 inconclusive, L3MBTL1 block -5.0%, WRN helicase inh-1 -16.8%[57.1 µM], RECQ1 inh -13.2%, BLM helicase inh-1 2.3% and APEX1 inh -2.9%.
Screening O=C1CC(=O)NC(SCC(=O)Nc2ccccc2[N+](=O)[O-])=N1 returned FEN1 inh-1 inconclusive, WRN helicase inh-1 39.8µM*, BLM helicase inh-1 -17.0%, APEX1 inh -41.9% and FEN1 inh-2 inconclusive.
Nc1ccc2nc(-c3cccc(-c4nc5ccc(N)cc5[nH]4)n3)[nH]c2c1 was read as FEN1 inh-1 inconclusive, WRN helicase inh-1 20µM*, BLM helicase inh-1 14.1µM*, APEX1 inh -89.7%, FEN1 inh-2 1.69*, WRN helicase inh-2 5.41µM*, TO DNA binding 17.1µM* and BLM helicase inh-2 4.82µM*.
Cc1ccc(C2NC(=S)N3C(c4ccc(C)cc4)NC(=S)N23)cc1 (stereo not given) was read as WRN helicase inh-1 -1.5%.
COc1ccc(NS(=O)(=O)c2ccc3c(c2)[C@H]2C=CC[C@H]2[C@@H](c2ccc(C(=O)O)cc2)N3)cc1 was read as FEN1 inh-1 20µM*, WRN helicase inh-1 39.8µM*, BLM helicase inh-1 -18.5%, APEX1 inh -11.9%, FEN1 inh-2 37.9*, WRN helicase inh-2 21.5µM*, TO DNA binding -20.9% and BLM helicase inh-2 27.1µM*.
Cc1ccc(NC(=O)CN(C)C(=O)c2cccc(-n3cccc3)c2)cc1 was read as FEN1 inh-1 inconclusive, L3MBTL1 block 3.98µM*, WRN helicase inh-1 35.5µM*, APEX1 inh 0.947µM*, WRN helicase inh-2 7.64µM*, TO DNA binding -15.3% and BLM helicase inh-2 2.15µM*.
Screening O=C(CCN1C(=O)/C(=C/C=C/c2ccccc2)SC1=S)Nc1cccnc1 returned FEN1 inh-1 -4.3%, L3MBTL1 block 5.8%, WRN helicase inh-1 inconclusive, RECQ1 inh -15.1%, BLM helicase inh-1 inconclusive, APEX1 inh -1.1%, WRN helicase inh-2 inconclusive, TO DNA binding 10.0% and BLM helicase inh-2 inconclusive.
`O=C(O)COc1ccccc1/C=N/NC(=O)c1cc(-c2ccc(Cl)cc2)nc2ccccc12` gave FEN1 inh-1 inconclusive, WRN helicase inh-1 inconclusive, RECQ1 inh inactive, BLM helicase inh-1 -8.7%, APEX1 inh -4.4%, WRN helicase inh-2 inconclusive, TO DNA binding inconclusive and BLM helicase inh-2 27.1µM*.
COc1ccc(C(=O)Nc2ccccc2C(=O)Nc2cccnc2)cc1 was read as FEN1 inh-1 -14.6%, WRN helicase inh-1 -3.6%, BLM helicase inh-1 -0.3% and APEX1 inh 19.3%[12.4 µM].
For CCOc1ccc(/C=C/C(=O)Nc2sc3c(c2C(=O)OC)C(C(=O)OC)CC3)cc1 (stereo not given) the results were FEN1 inh-1 inconclusive, BLM helicase inh-1 -6.9%, WRN helicase inh-2 -13.4%, TO DNA binding -7.4% and BLM helicase inh-2 inconclusive.
For CCCN1C(=O)/C(=C\C=C2\N(CC)c3ccccc3C2(C)C)SC1=S the results were FEN1 inh-1 inconclusive, L3MBTL1 block inconclusive, WRN helicase inh-1 4.23µM*, RECQ1 inh inactive, BLM helicase inh-1 -1.9%, APEX1 inh 5.0%, WRN helicase inh-2 13.6µM*, TO DNA binding inactive and BLM helicase inh-2 10.8µM*.
